Measurements published in ChEMBL document CHEMBL1961873, “Compounds: GSK PKIS; Assays: Nanosyn kinase panel” (2012).

Key:
[1] = biological target: Protein kinase C gamma type (Homo sapiens) (UniProt P05129); conditions: at 1 µM;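 further: each value is an averaged percent inhibition of the enzyme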
[2] = biological target: T1, Protein kinase C iota type (Homo sapiens) (UniProt P41743); conditions: at 0.1 µM
T1 sequence (whole entry): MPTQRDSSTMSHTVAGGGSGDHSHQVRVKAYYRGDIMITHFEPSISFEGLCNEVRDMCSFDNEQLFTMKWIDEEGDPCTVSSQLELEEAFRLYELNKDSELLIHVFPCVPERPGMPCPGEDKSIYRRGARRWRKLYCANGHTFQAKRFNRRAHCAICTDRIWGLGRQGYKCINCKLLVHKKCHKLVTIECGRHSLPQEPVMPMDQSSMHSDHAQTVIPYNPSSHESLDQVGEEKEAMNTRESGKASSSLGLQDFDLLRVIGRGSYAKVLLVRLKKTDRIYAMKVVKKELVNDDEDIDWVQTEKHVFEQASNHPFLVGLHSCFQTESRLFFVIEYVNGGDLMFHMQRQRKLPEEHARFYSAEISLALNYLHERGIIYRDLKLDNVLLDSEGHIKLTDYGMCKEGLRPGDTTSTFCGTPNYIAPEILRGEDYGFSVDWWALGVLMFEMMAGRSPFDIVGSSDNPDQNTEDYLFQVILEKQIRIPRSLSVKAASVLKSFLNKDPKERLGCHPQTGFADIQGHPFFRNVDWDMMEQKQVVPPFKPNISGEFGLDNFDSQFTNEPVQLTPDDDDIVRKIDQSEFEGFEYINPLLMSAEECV

[3] = biological target: T1, Protein kinase C iota type (Homo sapiens); conditions: at 1 µM
[4] = biological target: Protein kinase C theta type (Homo sapiens) (UniProt Q04759); conditions: at 0.1 µM
Protein kinase C theta type (Homo sapiens), sequence (Q04759 whole entry, looked up): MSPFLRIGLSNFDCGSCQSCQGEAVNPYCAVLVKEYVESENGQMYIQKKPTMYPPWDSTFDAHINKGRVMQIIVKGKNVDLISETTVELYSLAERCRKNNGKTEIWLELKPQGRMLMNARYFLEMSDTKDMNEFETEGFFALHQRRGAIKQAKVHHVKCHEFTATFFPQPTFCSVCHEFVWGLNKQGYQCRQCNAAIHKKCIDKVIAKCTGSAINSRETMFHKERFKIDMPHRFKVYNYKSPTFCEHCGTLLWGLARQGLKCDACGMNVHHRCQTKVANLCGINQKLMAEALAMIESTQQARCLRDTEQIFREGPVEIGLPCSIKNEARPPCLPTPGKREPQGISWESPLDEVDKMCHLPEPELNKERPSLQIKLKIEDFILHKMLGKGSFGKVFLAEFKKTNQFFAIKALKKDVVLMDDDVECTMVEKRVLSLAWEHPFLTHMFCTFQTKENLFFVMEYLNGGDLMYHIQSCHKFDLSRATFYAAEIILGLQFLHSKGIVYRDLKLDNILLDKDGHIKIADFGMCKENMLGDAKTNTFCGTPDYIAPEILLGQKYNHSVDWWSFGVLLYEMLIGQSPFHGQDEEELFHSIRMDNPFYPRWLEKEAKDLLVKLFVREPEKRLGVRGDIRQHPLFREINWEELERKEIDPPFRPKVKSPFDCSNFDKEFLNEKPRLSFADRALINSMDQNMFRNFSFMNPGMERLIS

[5] = biological target: Protein kinase C theta type (Homo sapiens) (UniProt Q04759); conditions: at 1 µM
[6] = biological target: Protein kinase C beta type (Homo sapiens) (UniProt P05771); conditions: at 0.1 µM
Protein kinase C beta type (Homo sapiens), sequence (P05771 2-671 limits assumed): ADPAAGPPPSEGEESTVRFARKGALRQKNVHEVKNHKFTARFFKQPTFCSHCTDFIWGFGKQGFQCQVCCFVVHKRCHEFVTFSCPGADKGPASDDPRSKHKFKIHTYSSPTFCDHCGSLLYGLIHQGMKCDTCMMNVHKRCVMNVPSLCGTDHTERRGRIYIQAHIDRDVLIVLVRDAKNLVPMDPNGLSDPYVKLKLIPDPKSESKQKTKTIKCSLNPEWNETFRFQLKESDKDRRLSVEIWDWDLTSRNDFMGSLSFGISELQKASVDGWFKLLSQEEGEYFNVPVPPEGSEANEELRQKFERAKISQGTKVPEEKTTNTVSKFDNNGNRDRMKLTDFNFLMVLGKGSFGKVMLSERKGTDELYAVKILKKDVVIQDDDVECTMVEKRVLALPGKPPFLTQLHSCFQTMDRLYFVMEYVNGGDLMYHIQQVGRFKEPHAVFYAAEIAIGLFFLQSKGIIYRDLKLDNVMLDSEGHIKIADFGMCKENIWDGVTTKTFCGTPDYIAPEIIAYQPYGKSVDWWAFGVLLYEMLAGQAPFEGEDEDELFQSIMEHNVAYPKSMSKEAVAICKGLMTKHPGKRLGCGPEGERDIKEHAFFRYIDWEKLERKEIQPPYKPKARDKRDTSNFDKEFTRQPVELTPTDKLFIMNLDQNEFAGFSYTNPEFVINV

[7] = biological target: Protein kinase C beta type (Homo sapiens) (UniProt P05771); conditions: at 1 µM
[8] = biological target: T2, Serine/threonine-protein kinase D1 (Homo sapiens) (UniProt Q15139); conditions: at 0.1 µM
T2 sequence (whole entry): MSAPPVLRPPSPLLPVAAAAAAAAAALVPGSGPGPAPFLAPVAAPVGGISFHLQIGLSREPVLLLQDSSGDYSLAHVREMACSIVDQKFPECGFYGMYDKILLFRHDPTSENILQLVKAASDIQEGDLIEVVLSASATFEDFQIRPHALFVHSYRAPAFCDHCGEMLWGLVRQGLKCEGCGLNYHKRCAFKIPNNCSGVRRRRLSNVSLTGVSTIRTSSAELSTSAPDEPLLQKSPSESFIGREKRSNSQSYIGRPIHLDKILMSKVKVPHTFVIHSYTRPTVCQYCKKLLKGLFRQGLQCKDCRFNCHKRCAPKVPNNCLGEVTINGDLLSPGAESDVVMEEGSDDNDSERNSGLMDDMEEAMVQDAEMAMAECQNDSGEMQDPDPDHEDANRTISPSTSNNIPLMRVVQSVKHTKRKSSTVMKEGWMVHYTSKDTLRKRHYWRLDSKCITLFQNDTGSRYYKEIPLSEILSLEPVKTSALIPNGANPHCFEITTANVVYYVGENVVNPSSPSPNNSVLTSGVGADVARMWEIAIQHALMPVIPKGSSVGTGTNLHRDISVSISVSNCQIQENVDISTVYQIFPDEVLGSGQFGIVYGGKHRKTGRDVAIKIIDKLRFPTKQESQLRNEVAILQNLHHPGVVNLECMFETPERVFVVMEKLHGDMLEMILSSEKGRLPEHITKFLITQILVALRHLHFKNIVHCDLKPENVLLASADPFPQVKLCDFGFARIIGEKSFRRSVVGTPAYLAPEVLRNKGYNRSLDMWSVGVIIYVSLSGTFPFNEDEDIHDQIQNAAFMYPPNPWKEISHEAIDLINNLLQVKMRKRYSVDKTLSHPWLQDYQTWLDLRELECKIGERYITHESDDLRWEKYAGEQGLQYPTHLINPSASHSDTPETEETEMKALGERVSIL

[9] = biological target: T2, Serine/threonine-protein kinase D1 (Homo sapiens); conditions: at 1 µM
[10] = biological target: T3, Serine/threonine-protein kinase D2 (Homo sapiens) (UniProt Q9BZL6); conditions: at 0.1 µM
T3 sequence (whole entry): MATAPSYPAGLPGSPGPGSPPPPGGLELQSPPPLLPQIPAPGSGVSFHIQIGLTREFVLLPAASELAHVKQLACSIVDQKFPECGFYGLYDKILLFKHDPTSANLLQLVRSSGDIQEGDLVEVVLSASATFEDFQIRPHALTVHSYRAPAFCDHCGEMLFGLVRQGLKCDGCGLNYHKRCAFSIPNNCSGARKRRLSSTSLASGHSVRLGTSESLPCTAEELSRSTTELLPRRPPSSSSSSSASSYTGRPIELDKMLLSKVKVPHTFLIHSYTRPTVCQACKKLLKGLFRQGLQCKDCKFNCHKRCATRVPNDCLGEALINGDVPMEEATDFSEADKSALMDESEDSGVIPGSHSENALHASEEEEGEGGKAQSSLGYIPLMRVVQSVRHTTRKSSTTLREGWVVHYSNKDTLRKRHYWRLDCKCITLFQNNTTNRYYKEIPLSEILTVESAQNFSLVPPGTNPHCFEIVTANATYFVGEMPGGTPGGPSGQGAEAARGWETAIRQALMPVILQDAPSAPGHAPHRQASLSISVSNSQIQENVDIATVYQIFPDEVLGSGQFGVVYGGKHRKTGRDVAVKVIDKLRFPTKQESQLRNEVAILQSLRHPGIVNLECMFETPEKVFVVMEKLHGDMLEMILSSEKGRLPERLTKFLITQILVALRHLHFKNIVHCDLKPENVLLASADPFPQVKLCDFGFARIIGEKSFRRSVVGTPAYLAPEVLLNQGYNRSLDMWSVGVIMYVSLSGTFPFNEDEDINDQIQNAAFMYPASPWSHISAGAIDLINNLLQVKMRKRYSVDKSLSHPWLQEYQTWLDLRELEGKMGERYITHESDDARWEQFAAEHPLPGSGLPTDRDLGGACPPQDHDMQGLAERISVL

[11] = biological target: T3, Serine/threonine-protein kinase D2 (Homo sapiens); conditions: at 1 µM
[12] = biological target: T4, Serine/threonine-protein kinase D3 (Homo sapiens) (UniProt O94806); conditions: at 0.1 µM
T4 sequence (whole entry): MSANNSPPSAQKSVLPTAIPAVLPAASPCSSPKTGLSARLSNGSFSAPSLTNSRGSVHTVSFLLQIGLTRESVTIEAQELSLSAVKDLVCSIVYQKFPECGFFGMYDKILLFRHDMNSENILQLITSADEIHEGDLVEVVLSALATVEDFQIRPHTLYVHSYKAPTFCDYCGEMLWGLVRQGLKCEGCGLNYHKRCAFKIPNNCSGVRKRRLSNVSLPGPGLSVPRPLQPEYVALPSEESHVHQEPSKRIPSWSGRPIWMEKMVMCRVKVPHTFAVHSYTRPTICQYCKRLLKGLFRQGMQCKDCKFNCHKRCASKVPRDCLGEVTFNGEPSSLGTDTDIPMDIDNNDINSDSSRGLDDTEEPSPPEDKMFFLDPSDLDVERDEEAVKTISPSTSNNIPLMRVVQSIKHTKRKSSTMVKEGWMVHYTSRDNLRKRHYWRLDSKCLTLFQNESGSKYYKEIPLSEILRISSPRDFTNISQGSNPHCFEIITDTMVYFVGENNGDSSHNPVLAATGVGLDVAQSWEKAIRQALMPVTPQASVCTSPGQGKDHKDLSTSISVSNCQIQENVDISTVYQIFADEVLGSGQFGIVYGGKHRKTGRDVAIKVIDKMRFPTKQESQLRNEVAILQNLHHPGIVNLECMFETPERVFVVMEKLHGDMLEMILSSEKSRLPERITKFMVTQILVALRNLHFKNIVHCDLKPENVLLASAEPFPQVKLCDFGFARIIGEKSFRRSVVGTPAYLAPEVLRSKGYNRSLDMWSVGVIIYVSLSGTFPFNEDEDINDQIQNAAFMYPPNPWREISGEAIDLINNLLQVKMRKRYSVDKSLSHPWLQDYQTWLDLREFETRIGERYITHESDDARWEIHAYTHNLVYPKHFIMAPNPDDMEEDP

[13] = biological target: T4, Serine/threonine-protein kinase D3 (Homo sapiens); conditions: at 1 µM
[14] = biological target: T5, cGMP-dependent protein kinase 1 (Homo sapiens) (UniProt Q13976); conditions: at 0.1 µM
T5 sequence (whole entry): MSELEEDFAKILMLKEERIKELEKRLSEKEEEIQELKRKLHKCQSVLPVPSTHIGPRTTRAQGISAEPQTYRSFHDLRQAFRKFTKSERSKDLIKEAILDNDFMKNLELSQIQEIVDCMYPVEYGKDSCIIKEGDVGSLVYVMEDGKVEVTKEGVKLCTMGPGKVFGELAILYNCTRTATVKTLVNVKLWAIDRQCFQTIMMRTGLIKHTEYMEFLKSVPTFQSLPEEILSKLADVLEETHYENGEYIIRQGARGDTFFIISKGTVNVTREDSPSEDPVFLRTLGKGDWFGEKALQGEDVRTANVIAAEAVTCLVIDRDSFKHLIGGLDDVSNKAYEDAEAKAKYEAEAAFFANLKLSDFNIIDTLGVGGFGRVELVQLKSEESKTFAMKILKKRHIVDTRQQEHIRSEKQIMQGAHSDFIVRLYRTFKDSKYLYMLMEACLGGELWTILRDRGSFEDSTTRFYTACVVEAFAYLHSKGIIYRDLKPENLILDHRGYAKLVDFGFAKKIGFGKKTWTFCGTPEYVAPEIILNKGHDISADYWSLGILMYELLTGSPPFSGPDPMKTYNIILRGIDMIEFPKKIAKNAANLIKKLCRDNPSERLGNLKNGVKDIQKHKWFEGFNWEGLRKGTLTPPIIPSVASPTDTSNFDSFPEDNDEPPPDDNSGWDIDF

[15] = biological target: T5, cGMP-dependent protein kinase 1 (Homo sapiens); conditions: at 1 µM
[16] = biological target: T6, cGMP-dependent protein kinase 2 (Homo sapiens) (UniProt Q13237); conditions: at 0.1 µM
T6 sequence (whole entry): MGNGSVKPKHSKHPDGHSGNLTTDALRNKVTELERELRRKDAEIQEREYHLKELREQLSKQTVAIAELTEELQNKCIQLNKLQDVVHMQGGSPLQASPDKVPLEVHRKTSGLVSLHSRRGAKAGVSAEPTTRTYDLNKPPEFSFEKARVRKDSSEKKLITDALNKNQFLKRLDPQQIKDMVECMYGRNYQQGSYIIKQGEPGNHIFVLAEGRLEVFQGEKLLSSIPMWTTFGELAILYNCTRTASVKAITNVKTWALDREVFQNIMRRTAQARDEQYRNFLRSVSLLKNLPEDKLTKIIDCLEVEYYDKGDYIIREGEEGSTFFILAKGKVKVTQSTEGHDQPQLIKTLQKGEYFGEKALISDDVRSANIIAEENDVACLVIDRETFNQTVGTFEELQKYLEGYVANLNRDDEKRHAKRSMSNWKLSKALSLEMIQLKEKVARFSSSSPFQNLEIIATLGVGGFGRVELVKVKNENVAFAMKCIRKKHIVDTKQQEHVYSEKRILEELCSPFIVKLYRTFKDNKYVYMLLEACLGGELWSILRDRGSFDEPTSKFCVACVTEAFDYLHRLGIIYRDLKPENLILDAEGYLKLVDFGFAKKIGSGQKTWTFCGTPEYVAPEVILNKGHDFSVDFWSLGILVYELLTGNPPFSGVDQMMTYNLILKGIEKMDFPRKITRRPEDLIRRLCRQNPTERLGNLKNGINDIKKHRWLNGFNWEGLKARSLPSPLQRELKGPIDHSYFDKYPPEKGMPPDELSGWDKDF

[17] = biological target: T6, cGMP-dependent protein kinase 2 (Homo sapiens); conditions: at 1 µM
[18] = biological target: T7, cAMP-dependent protein kinase catalytic subunit PRKX (Homo sapiens) (UniProt P51817); conditions: at 0.1 µM
T7 sequence (whole entry): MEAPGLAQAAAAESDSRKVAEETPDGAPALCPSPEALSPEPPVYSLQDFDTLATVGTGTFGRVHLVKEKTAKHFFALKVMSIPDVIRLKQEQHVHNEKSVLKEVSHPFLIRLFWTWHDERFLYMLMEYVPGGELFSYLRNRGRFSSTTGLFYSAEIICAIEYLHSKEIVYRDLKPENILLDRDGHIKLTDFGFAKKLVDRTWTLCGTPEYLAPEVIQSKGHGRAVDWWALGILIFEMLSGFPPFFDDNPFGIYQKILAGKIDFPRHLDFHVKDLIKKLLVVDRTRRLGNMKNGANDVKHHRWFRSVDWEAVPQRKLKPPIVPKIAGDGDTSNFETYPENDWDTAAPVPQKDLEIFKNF

[19] = biological target: T7, cAMP-dependent protein kinase catalytic subunit PRKX (Homo sapiens); conditions: at 1 µM
[20] = biological target: Rho-associated protein kinase 1 (Homo sapiens) (UniProt Q13464); conditions: at 0.1 µM;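 further: values are mean percent inhibition of ROCK1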
Rho-associated protein kinase 1 (Homo sapiens), sequence (Q13464 2-1354 limits assumed): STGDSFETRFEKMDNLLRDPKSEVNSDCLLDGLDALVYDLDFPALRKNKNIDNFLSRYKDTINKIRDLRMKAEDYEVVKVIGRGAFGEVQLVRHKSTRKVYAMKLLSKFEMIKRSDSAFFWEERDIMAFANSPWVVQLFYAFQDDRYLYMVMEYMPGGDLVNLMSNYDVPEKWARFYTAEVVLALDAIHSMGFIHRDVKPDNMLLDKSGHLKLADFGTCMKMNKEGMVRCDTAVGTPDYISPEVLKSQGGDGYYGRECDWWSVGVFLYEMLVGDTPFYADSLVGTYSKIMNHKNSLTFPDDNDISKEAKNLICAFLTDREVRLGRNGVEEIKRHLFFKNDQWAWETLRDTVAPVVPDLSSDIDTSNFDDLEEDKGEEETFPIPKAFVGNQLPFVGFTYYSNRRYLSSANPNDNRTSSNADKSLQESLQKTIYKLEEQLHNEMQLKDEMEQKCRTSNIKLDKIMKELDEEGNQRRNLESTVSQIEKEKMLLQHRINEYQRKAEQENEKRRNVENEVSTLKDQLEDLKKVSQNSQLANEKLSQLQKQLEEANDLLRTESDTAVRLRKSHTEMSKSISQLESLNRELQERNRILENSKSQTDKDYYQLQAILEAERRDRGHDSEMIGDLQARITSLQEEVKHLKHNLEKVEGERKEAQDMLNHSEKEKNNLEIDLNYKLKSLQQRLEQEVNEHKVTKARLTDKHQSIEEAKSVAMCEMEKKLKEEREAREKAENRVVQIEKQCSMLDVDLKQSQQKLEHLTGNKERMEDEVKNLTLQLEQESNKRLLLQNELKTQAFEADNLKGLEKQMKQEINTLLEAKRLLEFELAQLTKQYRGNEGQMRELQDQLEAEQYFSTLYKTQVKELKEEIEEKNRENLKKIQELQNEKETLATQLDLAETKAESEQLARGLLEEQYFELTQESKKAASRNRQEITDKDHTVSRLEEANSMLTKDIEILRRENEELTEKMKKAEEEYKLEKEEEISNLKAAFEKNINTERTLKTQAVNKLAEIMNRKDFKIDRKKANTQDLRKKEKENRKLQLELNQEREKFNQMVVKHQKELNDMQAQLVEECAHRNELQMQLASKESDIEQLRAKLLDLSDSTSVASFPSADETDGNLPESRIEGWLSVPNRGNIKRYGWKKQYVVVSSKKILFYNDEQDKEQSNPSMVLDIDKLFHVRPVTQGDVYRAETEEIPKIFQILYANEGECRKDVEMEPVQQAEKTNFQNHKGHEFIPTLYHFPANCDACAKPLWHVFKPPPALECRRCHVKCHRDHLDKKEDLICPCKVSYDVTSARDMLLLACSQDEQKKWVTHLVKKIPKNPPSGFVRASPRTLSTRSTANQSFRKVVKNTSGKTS

SMILES	inhibition [1] [%]	inhibition [2] [%]	inhibition [3] [%]	inhibition [4] [%]	inhibition [5] [%]	inhibition [6] [%]	inhibition [7] [%]	inhibition [8] [%]	inhibition [9] [%]	inhibition [10] [%]	inhibition [11] [%]	inhibition [12] [%]	inhibition [13] [%]	inhibition [14] [%]	inhibition [15] [%]	inhibition [16] [%]	inhibition [17] [%]	inhibition [18] [%]	inhibition [19] [%]	inhibition [20] [%]
COC(=O)Nc1nc2cc(Oc3cccc(NC(=O)Nc4cc(C(F)(F)F)ccc4F)c3)ccc2[nH]1	2.09	-0.71	-0.55	-0.27	-0.91	3.01	1.79	0.22	1.03	0.66	1.8	0.2	2.71	2.33	2.11	1.2	6.47	0.81	2.2	-0.55
NS(=O)(=O)c1cccc(-c2ccc3c(NC(=O)C4CC4)n[nH]c3c2)c1	3.74	0.3	0.53	0.17	0.88	-0.62	2.57	-0.83	0.65	-0.79	-0.76	-0.43	0.3	0.48	0.57	0.6	1.3	0.01	1.02	1.29
CCn1c(-c2nonc2N)nc2ccncc21	4.26	0.76	1.92	-0.28	0	-0.19	0.57	1.02	3.26	1.34	3.25	0.84	2.17	0.57	3.36	2.12	8.39	0.91	-1.6	1.94
